Rows were chosen to be rich in hits. Some 13% of all compounds tested hit in one or more screens of this group.
miR-21 reporter = qHTS Assay for Modulators of miRNAs and/orActivators of miR-21. HeLa miR-21 FLuc reporter, luciferase, 48 h. Potency, µM (highest dose often 38.3 µM), without a hit: at the top dose activity change, positive = activation, usual class: activators. 340,000 tested, under 10 active. AID 2288, 2010;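 further: % of control where 0% means no effect; miR-21 action dims this reporter so a rising signal means less miR-21 action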
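HeLa cells endogenously expressing miR-21, stably carrying CMV-driven firefly luciferase with a downstream miR-21 binding site, 2000 cells/well. Titrations up to approximately 40 uM, 48 hours; luciferase luminescence read.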
ALDH1A1 inh = qHTS Assay for Inhibitors of Aldehyde Dehydrogenase 1 (ALDH1A1); Purified ALDH1A1, NADH fluorescence, propionaldehyde substrate; Potency, µM (doses to about 75.3 µM), for the others: top-dose activity, negative = inhibition, actives largely listed as inhibitors; hit rate 7.3% among 220,000; AID 1030, 2008; active means well fitted inhibition curve with a large enough effect, not every such curve was filed as active; inconclusive means small, poorly fitted or top-dose-only effect, or another doubt; inactive means no such curve, though single readings can be large or run the other way;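 further: potency means the concentration at half of the fitted maximal effect; plate controls were no enzyme wells and a reference inhibitor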
Target sequence (P00352 whole entry, looked up): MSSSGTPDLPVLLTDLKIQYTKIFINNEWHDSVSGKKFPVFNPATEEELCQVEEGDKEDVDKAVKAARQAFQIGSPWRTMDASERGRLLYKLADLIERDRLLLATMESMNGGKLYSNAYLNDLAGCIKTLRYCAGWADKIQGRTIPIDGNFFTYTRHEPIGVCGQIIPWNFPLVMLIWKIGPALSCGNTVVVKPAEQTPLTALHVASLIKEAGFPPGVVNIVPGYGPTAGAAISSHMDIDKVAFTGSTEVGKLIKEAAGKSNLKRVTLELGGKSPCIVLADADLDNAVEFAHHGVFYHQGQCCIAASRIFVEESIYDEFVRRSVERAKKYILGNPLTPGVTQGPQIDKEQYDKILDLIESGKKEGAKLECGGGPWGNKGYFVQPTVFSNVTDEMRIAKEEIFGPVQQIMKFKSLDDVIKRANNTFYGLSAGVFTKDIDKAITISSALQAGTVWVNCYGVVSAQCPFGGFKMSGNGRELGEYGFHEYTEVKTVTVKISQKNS
Sfp PPTase inh = qHTS Assay for Inhibitors of Bacillus subtilis Sfp phosphopantetheinyl transferase (PPTase) | hit rate 3.5% among 310,000 | Biochemical Sfp PPTase activity, qHTS | Potency, µM, for inactives: largest response in the series, negative = inhibition, hits mostly inhibitors | 4'-phosphopantetheinyl transferase ffp (Bacillus subtilis), Q9F4F7;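 further: the enzyme is Sfp with the accession as filed and its product quenches rhodamine fluorescence; potency means the concentration at half of the fitted maximal effect; 0% = enzyme reaction without inhibitor and -100% = no enzyme wells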
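Compounds were incubated with enzyme (final 15 nM) for 15 min at room temperature before substrate addition started the reaction. Fluorescence at 525 nm excitation, 598 nm emission was recorded immediately and after 30 minutes.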
KDM4E inh = qHTS Assay for Inhibitors of Human Jumonji Domain Containing 2E (JMJD2E). Lysine-specific demethylase 4E (Homo sapiens), B2RXH2. JMJD2E catalytic domain, FDH-coupled NADH fluorescence (FDH is formaldehyde dehydrogenase). Potency, µM (top dose mostly 57.1 µM), for the others: at the top dose activity change, negative = inhibition, hits mostly inhibitors. hit rate 1.6% among 230,000. AID 2147, 2009; active means well fitted inhibition curve with a large enough effect, not every such curve was filed as active; inconclusive means small, poorly fitted or top-dose-only effect, or another doubt; inactive means no such curve, though single readings can be large or run the other way;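 further: potency means the concentration at half of the fitted maximal effect; 0% = wells with enzyme and -100% = buffer wells without enzyme; nearly all actives have a fitted effect of over 50% in size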
Lamin A splicing = qHTS Assay for Modulators of Lamin A Splicing. AID 1487, 2009. HeLa LMNA splicing GFP/RFP minigene ratio, 48 h. Potency, µM (series often up to 46.1 µM), inactives show at the highest dose ratio change, negative = inhibition, hits mostly inhibitors. hit rate 0.01% among 200,000; active means well fitted inhibition curve with a large enough effect in the signal ratio, with a control signal flat, not every such curve was filed as active; inconclusive means small, poorly fitted or top-dose-only effect, or effect the other way, or a change in a side signal; the % refers to the signal ratio; further: potency means the concentration at half of the fitted maximal effect; on the % scale 0 is the no-effect control and ±100 the full control effect
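S3 HeLa stable clones carrying a lamin A-EGFP splicing minigene plus DsRed2 were seeded at 600 cells/well in Opti-MEM with 2% FBS, pin-dosed and incubated 48 h at 37°C. Acumen cytometry (488 nm) gave the GFP/RFP total-intensity ratio.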
G9a block = qHTS Assay for Inhibitors of Histone Lysine Methyltransferase G9a | Potency, µM (highest dose often 102 µM), for the others: at the top dose activity, negative = inhibition, hits mostly inhibitors | G9a H3K9 monomethylation, AlphaScreen, 2 h | AID 504332, 2011 | hit rate 8.8% among 350,000 | Histone-lysine N-methyltransferase EHMT2 (Homo sapiens), Q96KQ7; further: potency means the concentration at half of the fitted maximal effect; on the % scale 0 is the no-effect control and ±100 the full control effect; nearly all actives have a fitted effect of over 75% in size
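AlphaScreen read-out: biotin-H3K9 peptide (500 nM) methylation by 20 nM enzyme with 20 uM SAM, 2 h at room temperature after 15 min compound preincubation; anti-monomethyl H3K9 antibody plus donor/acceptor beads, 10 min dark.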
The depositor's hits bear a star; ? = inconclusive; . = not tested or not shown; ! = a repeat was not active; [ ] = remark or other dose. Unless noted, the call rests on the fitted dose curve; in most records, active means well fitted curve in the direction sought with a large enough effect; inconclusive means small, poorly fitted or top-dose-only effect, or another doubt; inactive means no such curve, though single readings can be large; an effect the other way counts as inactive or inconclusive.

SMILES	miR-21 reporter	ALDH1A1 inh	Sfp PPTase inh	KDM4E inh	Lamin A splicing	G9a block
Cn1c(=O)c2c(O)c(Cc3ccccc3)c(=O)[nH]c2n(C)c1=O	-16%	14µM*	4%	-16%	0%	8%[59 µM]
COc1ccc(C2=C(C#N)C(=O)OC2)cc1	12%	?	1%	-15%	?	32µM*
CCOC(=O)CNC(=O)CSc1nnc(-c2ccco2)n1N	-6%	-6%	-3%	1%	-1%	-5%
CC1=[N+](C)c2c(ccc3cccnc23)C1(C)C	?	?	11µM*	?	.	3.2µM*
CCCC(=O)c1c[nH]c(C(=O)NCc2cccnc2)c1	2%	28µM*	-12%	5%	.	8%[59 µM]
CCOc1ccc(N(CC(=O)NC(C)(C)C)C(=O)CCC(=O)Nc2nccs2)cc1	-5%	.	10%	.	.	6%
CC(C)(N=NC(C)(C)C(=N)N)C(=N)N	.	32µM*!	-8%	-9%	.	-30%[2.33 µM]
Cc1ccc(S(=O)(=O)N[C@H](C(=O)Oc2ccc3c(C(F)(F)F)cc(=O)oc3c2)c2ccccc2)cc1	-8%	?	-21%	?	8%	3.5µM*
Cc1ccccc1-c1ccc2ncnc(-n3ccnc3)c2c1	.	?	11%	.	?	-37%[0.501 µM]
CCc1ccc(NC(=O)CN2C(=O)C3(SCC(=O)N3c3ccccc3)c3ccccc32)cc1 (configuration not stated)	-1%	.	.	.	-6%[46 µM]	-13%[59 µM]
NC(=O)c1c(NC(=O)c2ccc([N+](=O)[O-])o2)sc2c1CCCC2	-2%	.	-3%	.	.	34%
COc1cccc(C(=O)NCCS(=O)(=O)N2CCN(C(=O)c3ccco3)CC2)c1	.	.	.	.	.	14µM*
COC(=O)C1C2CC3c4[nH]c5cc(OC)ccc5c4CCN3CC2CC(OC(=O)c2cc(OC)c(OC)c(OC)c2)C1OC (configuration not stated)	.	-9%	-19%	20µM*	.	.
COC(=O)C(NNc1ccccc1)(NC(=O)c1ccccc1F)C(F)(F)F (configuration not stated)	-7%	5%	15%	5%	5%	23%[12.7 µM]
C=CCn1c(Cc2cccs2)nnc1SCC(=O)Nc1ccc(OC)cc1	-4%	-9%	12%	4%	9%	7%[59 µM]
CCSc1nnc(NS(=O)(=O)c2ccc(OC)cc2)s1	-7%	?	12%	-1%	.	2%
CCc1nc(N[C@H](C(=O)O)C(C)CC)c2oc3ccccc3c2n1 (some centres not stated)	-2%	0.5µM*	6%	-8%	0%[0.0737 µM]	9%[0.501 µM]
NC(=O)C1CCN(c2ncnc3c2c(-c2ccccc2)cn3-c2ccccc2)CC1	-2%	?	-11%	-25%	-26%	50µM*
Nc1nccc(/C=C/c2c(Cl)cccc2Cl)n1	-5%	.	-7%	?	.	-11%
COc1cccc(C(=O)NC(=S)Nc2ccc(Cl)cc2C(=O)O)c1	-10%	.	50µM*	?	.	?
COC(=O)c1c(C)sc(-c2c(-c3cccc(OC)c3)[nH]c3c2c(=O)[nH]c(=O)n3C)c1O	-3%	.	.	.	?	-3%[59 µM]
Cc1ccc(F)c(NC=C2C(=O)OC(C)(C)OC2=O)c1	-2%	10µM*	5%	-12%	-2%	-19%[59 µM]
CCn1c(COc2ccccc2)nnc1SCC(=O)Nc1ccc(N2CCOCC2)cc1	5%	.	25%	.	.	4%
OC(CNc1nc(-c2cccnc2)nc2ccccc12)c1ccccc1 (configuration not stated)	22%	.	10%	.	.	-6%
Clc1ccc(OCCCNCc2ccccc2)c2ccccc12	3%	.	56µM*	.	.	.

Compound activity as filed in PubChem BioAssay.
